Reference: the supplement of paper PMC10646978
± gives the standard deviation.

Experiments:
Details in all cases: modulator concentration 10 µM
[1] = test system: RAW-Dual (murine macrophage reporter line); assay: NF-kB reporter (SEAP) activity fold change vs agonist alone; higher = enhanced NF-kB activity
Outline: (§1)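 In 384-well plates holding 50 000 RAW-Dual murine macrophage reporter cells per well, compound at 10 μM final was pre-incubated for 1 hour at 37 °C, after which a PRR agonist was added overnight. Supernatant SEAP read with QUANTI-Blue at 620 nm absorbance reported NF-κB, and Lucia luciferase read with QUANTI-Luc luminescence reported IRF. Fold change values come from dividing each reporter signal by the mean of agonist-only control wells on the same plate, averaged over replicate plates with propagated errors.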

[2] = test system: RAW-Dual (murine macrophage reporter line); assay: IRF reporter (Lucia luciferase) activity fold change vs agonist alone; higher = enhanced IRF activity
Outline: as §1

[3] = test system: RAW-Dual (murine macrophage reporter line); assay: viability score (confluency relative to resting cells, overnight) (fraction); higher = more viable, active = viable (0.7 or more)
Outline: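 In 384-well plates, RAW-Dual macrophages received compound at a final 10 μM overnight. Two confluency masks were then made with IncuCyte software from IncuCyte images of all imaged wells. The viability score is defined as confluency relative to resting cells. Passing the cutoff required both masks to lie above 70% of resting cells.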

[4] = agonist: CpG ODN 1826 0.5 ug/mL

Structure (SMILES)	NF-kB reporter [1, 4]	NF-kB reporter ([1]; agonist: LPS 0.1 ug/mL)	NF-kB reporter ([1]; agonist: MPLA […])	IRF reporter ([2]; agonist: 3'3'-cGAMP 10 ug/mL)	IRF reporter ([2]; agonist: LPS 0.1 ug/mL)	IRF reporter ([2]; agonist: MPLA […])	viability score [3]
CCS(=O)(=O)N1CC(CC#N)(n2cc(-c3ncnc4[nH]ccc34)cn2)C1	0.943 ± 0.099	1.13 ± 0.091	2.88 ± 0.17	0.189 ± 0.016	0.338 ± 0.035	0.517 ± 0.07	0.506 (inactive)
CCCc1nc(-c2ccccc2)c(-c2ccc(OC)c(OC)c2)c(=O)[nH]1	0.803 ± 0.067	0.844 ± 0.1	1.06 ± 0.1	0.933 ± 0.057	1.46 ± 0.084	1.78 ± 0.16	1.01 (active)
COc1cc(C=Nc2ccc3oc(-c4ccc(C(C)(C)C)cc4)nc3c2)ccc1OC(=O)c1ccc(Cl)cc1Cl	0.994 ± 0.056	0.981 ± 0.11	0.936 ± 0.11	0.931 ± 0.031	1.28 ± 0.15	1.14 ± 0.1	1.01 (active)
Cc1c(C)n2c3c(=O)n(CC=Cc4ccccc4)c(=O)n(C)c3nc2n1CCOCCO	0.702 ± 0.046	1.16 ± 0.091	1.03 ± 0.17	0.98 ± 0.055	1.03 ± 0.063	1.09 ± 0.085	0.955 (active)
COc1ccc2c(c1)c(=O)oc1cc(OCc3cccc(C(F)(F)F)c3)ccc12	1.03 ± 0.076	1.01 ± 0.1	1.04 ± 0.027	0.998 ± 0.047	0.97 ± 0.046	1.11 ± 0.11	0.995 (active)
Cc1ccc(-c2cc(-c3ccccc3)nc(NN=Cc3ccc(F)cc3)n2)cc1	0.961 ± 0.17	1.23 ± 0.1	0.988 ± 0.13	1.02 ± 0.051	1.15 ± 0.11	1.48 ± 0.27	0.959 (active)
O=C(Nc1nc(CC(=O)N2CCc3ccccc3C2)cs1)c1ccc(Cl)cc1	1.05 ± 0.054	1.13 ± 0.09	0.845 ± 0.047	1.01 ± 0.056	1.16 ± 0.11	1.21 ± 0.15	1.01 (active)
O=C(NCC1(O)CCc2ccccc2C1)Nc1ccccc1C(F)(F)F (stereo unspecified)	0.914 ± 0.18	1.02 ± 0.11	1.18 ± 0.074	0.973 ± 0.05	1.17 ± 0.2	1.31 ± 0.42	0.908 (active)
CC(C)Oc1ccc(C(=O)N2CCC(c3ccccc3)S(=O)(=O)CC2)cn1 (stereo unspecified)	1.06 ± 0.08	0.861 ± 0.13	0.998 ± 0.052	0.921 ± 0.054	1.03 ± 0.049	0.968 ± 0.13	0.989 (active)
O=C(Nc1ccc([N+](=O)[O-])cc1Cl)c1cc(Cl)ccc1O [Prestw-40]	1.12 ± 0.28	0.92 ± 0.052	0.938 ± 0.068	0.873 ± 0.064	1.12 ± 0.24	0.832 ± 0.13	1.01 (active)
O=C(O)CC(C(=O)O)N1C(=O)C(=C2C(=O)Nc3ccc(Br)cc32)SC1=S (stereo unspecified)	0.775 ± 0.28	1.05 ± 0.11	0.837 ± 0.069	0.894 ± 0.036	1.24 ± 0.15	1.59 ± 0.4	0.995 (active)
COc1ccc(S(=O)(=O)NCc2cccnc2-c2cnn(C)c2)cc1Cl	1.1 ± 0.055	1.15 ± 0.12	1.04 ± 0.06	1.17 ± 0.058	1.11 ± 0.072	1.04 ± 0.19	0.999 (active)
Oc1cccc(C=Nc2ccc(N=Cc3cccc(O)c3O)cc2)c1O	0.606 ± 0.053	0.727 ± 0.069	0.783 ± 0.079	0.712 ± 0.052	0.93 ± 0.2	0.922 ± 0.2	0.984 (active)
